Screening results from PubChem.
A selection: hits, their analogues and other compounds. The true share with any hit is near 11%.
HPGD block: HPGD (human) dehydrogenase inhibition; P15428; purified HPGD, NADH fluorescence kinetic, PGE2 substrate; Potency, µM, actives largely listed as inhibitors; 4.3% of 150,000 active; AID 894; active means well fitted inhibition curve with a large enough effect, not every such curve was filed as active; inconclusive means small, poorly fitted or top-dose-only effect, or another doubt; inactive means no such curve, though single readings can be large or run the other way
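20 nM HPGD preincubated 15 min at room temperature with compound in 50 mM Tris-HCl pH 8, 0.01% Tween 20. Started with 1 mM NAD+ and 30 uM prostaglandin E2; NADH fluorescence (360/450 nm) read 5 times over 30-s intervals, last minus first.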
PNC inhibitor: inhibitors of perinucleolar compartment assembly. AID 2417. 3.1% of 140,000 active. PC3M PTB-GFP, PNC prevalence imaging, 16 h; stronger effect = lower value. activity change (PNC), negative = inhibition, % at 10 µM;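 active means readout at or below -70, meaning at least 70% loss of cells showing the perinucleolar compartment, a nuclear body marking cancer cells; inconclusive means readout between -30 and a set limit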
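Compounds are pinned in duplicate onto adhered PC3M cells stably expressing GFP-tagged PTB and incubated 16 h at 37 C. Cells are then fixed, nuclei stained with Hoechst, and PNC-positive cells counted.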
HTT aggregate: reduces HttQ103-GFP aggregates in PC12 cells; PC12 HttQ103-GFP aggregates, Acumen cytometry, 40 h; Potency, µM (titrated, usually from 46.1 µM), usual class: inhibitors; 1.1% of 220,000 active; AID 1688; further: nearly all actives have a fitted effect of over 60% in size
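PC12/HTTQ103-GFP, ecdysone-inducible; teb 100 nM; cpd qHTS titration; GFP aggregates read on laser cytometer, Ex 488/Em 500-530 nm.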
CBFb-RUNX1 inh: CBF-beta/RUNX1 interaction disruption. Potency, µM (doses to about 59.8 µM), most hits filed as inhibitors. AlphaScreen CBFb-His/RUNX1-biotin binding, biochemical. Q01196+Q13951. 230,000 tested, under 10 active
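Read-out: AlphaScreen. Format: His-CBF-beta with biotinylated RUNX1 (30 nM each) preincubated 20 min, compound 15 min, Ni-chelate plus streptavidin beads 90 min; room temperature throughout.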
ALDH1A1 block: blocks purified human ALDH1A1 activity; P00352; Purified ALDH1A1, NADH fluorescence, propionaldehyde substrate; Potency, µM (titrated, usually from 75.3 µM), most hits filed as inhibitors; 7.3% of 220,000 active; active means well fitted inhibition curve with a large enough effect, not every such curve was filed as active; inconclusive means small, poorly fitted or top-dose-only effect, or another doubt; inactive means no such curve, though single readings can be large or run the other way
Target sequence (P00352 whole entry, looked up): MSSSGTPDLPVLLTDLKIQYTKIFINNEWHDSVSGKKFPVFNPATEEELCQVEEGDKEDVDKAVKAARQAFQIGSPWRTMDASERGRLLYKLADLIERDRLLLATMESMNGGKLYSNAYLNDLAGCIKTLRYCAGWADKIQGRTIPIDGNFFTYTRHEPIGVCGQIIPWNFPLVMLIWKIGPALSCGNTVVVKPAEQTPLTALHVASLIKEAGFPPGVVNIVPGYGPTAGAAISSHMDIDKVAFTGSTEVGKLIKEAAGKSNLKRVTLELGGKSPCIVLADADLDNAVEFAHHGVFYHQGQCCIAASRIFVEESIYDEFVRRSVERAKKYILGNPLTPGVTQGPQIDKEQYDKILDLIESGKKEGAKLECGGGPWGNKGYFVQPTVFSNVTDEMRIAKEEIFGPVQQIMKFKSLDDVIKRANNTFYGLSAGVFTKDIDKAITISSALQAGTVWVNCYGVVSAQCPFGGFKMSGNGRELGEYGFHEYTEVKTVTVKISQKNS
HTT cytoprotect: Huntington cell model cytoprotection by ATP luminescence. PC12 HTT-Q103 induced, cytoprotection, ATP luminescence, 40 h. Potency, µM (titrated, usually from 56.4 µM), usual class: activators. 0.14% of 230,000 active. AID 1471; further: nearly all actives have a fitted effect of over 45% in size
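Compounds added alongside 100 nM tebufenozide, which induces toxic Q103 huntingtin exon 1-GFP in stable PC12 cells; surviving cells quantified by luminescent ATP measurement. Medium: phenol red-free DMEM, 5% equine and 5% calf serum.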
Large screens that a line does not name were inactive. Unless noted, the call rests on the fitted dose curve; in most records, active means well fitted curve in the direction sought with a large enough effect; inconclusive means small, poorly fitted or top-dose-only effect, or another doubt; inactive means no such curve, though single readings can be large; an effect the other way counts as inactive or inconclusive.

Oc1c(C(Nc2cccc(C(F)(F)F)c2)c2ccncc2)ccc2cccnc12 (configuration not stated)	HTT aggregate inconclusive, ALDH1A1 block 17.8µM (no result: HPGD block, PNC inhibitor)
C/C(=N/NC(N)=S)c1ccc(Br)s1	ALDH1A1 block 22.4µM (no result: HPGD block, PNC inhibitor)
CCc1ccc(NC(=O)c2cc(C)on2)cc1	none
Cc1nc2cnc(N(C)C)nc2n(-c2ccccc2)c1=O	ALDH1A1 block inconclusive (no result: HPGD block, PNC inhibitor, HTT aggregate, CBFb-RUNX1 inh)
O=C(c1ccc(C(F)(F)F)cc1)N1CCC(=O)N(C(COCc2ccccc2)Cc2ccccc2)CC1 (configuration not stated)	none (no result: HTT cytoprotect)
CCOC(=O)C(CC)Sc1nc2c(c(=O)[nH]c(=O)n2C)n1CCc1ccccc1 (configuration not stated)	HPGD block 22µM, ALDH1A1 block 11µM
COc1ccc(N=Nc2nc3cc(Br)c(Br)cc3n2C)c(OC)c1	HPGD block 7.9µM
CCOC(=O)c1ccc(N2C(=O)CC(N3CCCC(C)C3)C2=O)cc1 (configuration not stated)	ALDH1A1 block 3.16µM
N[C@H](CO)Cc1cnc[nH]1	none (no result: PNC inhibitor, HTT aggregate)
O=C(NC(=S)NC1CCCC1)c1ccccc1Br	ALDH1A1 block inconclusive (no result: HTT cytoprotect)
COc1cc(-c2nc(S(=O)(=O)c3ccc(C)cc3)c(N(C)C)o2)cc(OC)c1OC	ALDH1A1 block inconclusive, HTT cytoprotect 0.89µM (no result: HTT aggregate)
Cc1nc(NCCc2ccccc2)c2oc3ccccc3c2n1	HTT aggregate 7.9µM, ALDH1A1 block inconclusive
CCOc1nc(SCCOc2ccccc2)nc(N(C)C)n1	PNC inhibitor inconclusive, HTT aggregate 0.45µM, CBFb-RUNX1 inh inconclusive, HTT cytoprotect inconclusive
CCC(=O)NC(=S)Nc1cccc(NC(=O)c2ccccc2Cl)c1	ALDH1A1 block inconclusive
CC12CCC3c4ccc(OCc5ccccc5)cc4CCC3C1CC(O)C2O (configuration not stated)	none (no result: PNC inhibitor, HTT aggregate)
O=C(O)C[C@H](Cc1ccccc1Cl)C(=O)O	none (no result: PNC inhibitor, HTT aggregate, CBFb-RUNX1 inh)
NC(=O)C1CCN(CC(=O)NC2CCCc3ccccc32)CC1 (configuration not stated)	none (no result: HPGD block, PNC inhibitor)
COC(=O)c1ccc(Cn2cnc3c(cnn3-c3ccc(F)cc3)c2=O)o1	PNC inhibitor inconclusive (no result: HPGD block)
O=C(CC(Nc1ccc(F)cc1)C(=O)O)c1ccccc1 (configuration not stated)	PNC inhibitor inconclusive, ALDH1A1 block inconclusive
NNS(=O)(=O)c1ccc(N2CCCC2=O)c([N+](=O)[O-])c1	HTT aggregate inconclusive, ALDH1A1 block 17.8µM (no result: HPGD block, PNC inhibitor, HTT cytoprotect)
Cc1cccc(C)c1NC1=NCCCCC1	none (no result: HPGD block, PNC inhibitor)
CC1CCN(C(=O)CCCOc2ccc(Cl)cc2)CC1	HPGD block 2.8µM, ALDH1A1 block inconclusive
COC(=O)NNS(=O)(=O)c1ccc(C)cc1	PNC inhibitor -98.7 (no result: HTT cytoprotect)
CCOC(=O)c1ccc(S(=O)(=O)Nc2cc(C(=O)O)ccc2Cl)cc1	ALDH1A1 block 3.16µM (no result: HPGD block, PNC inhibitor)
C=CCc1cc(/C=C2/NC(=S)NC2=O)cc(OC)c1O	HPGD block 25.1µM
COc1ccc(-n2c(-c3ccc(Br)cc3)c[n+]3c2SC(C)C3)cc1 (configuration not stated)	HTT aggregate 10µM (no result: HPGD block, PNC inhibitor, HTT cytoprotect)
O=C(Nc1ccc(N2CCOCC2)c(Cl)c1)c1ccc(Br)o1	HPGD block 25.1µM, HTT aggregate inconclusive, ALDH1A1 block 25.1µM
CCN(CC)S(=O)(=O)c1ccc(N2CCOCC2)c(NC(=O)c2cc(C)cc(C)c2)c1	ALDH1A1 block inconclusive
CCOC(=O)N1CCN(C(=O)COc2cccc3c2CCN(Cc2ccccc2C)C3=O)CC1	PNC inhibitor inconclusive, ALDH1A1 block 25.1µM
O=C(Cc1ccccc1F)OCC(=O)N1CCN(C(=O)c2ccco2)CC1	ALDH1A1 block inconclusive (no result: HPGD block, PNC inhibitor)
Cn1ccnc1SCC(=O)c1cc2ccccc2o1	PNC inhibitor inconclusive, ALDH1A1 block 20µM
Cc1[nH]c2ccccc2c1C(=O)CSC(=S)N1CCCCC1	HPGD block 25µM, ALDH1A1 block inconclusive (no result: HTT cytoprotect)
CCOC(=O)N1CCN(S(=O)(=O)c2ccc(OCC)c3ccccc23)CC1	HPGD block 28.2µM, HTT aggregate inconclusive, ALDH1A1 block inconclusive
